Results on 10 compounds are retold here after PubChem BioAssay (NCI).

Compounds without any hit were thinned out: in the full panel of roughly 83,000, 20% have a hit.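 Treatment: one concentration, 48 hours, 96-well format. Scoring: percent growth, with anything below 10 considered active.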 Values without a mark were called inactive. Active and inactive are the calls of the source.

Experiment in all cases: NCI-60 one-dose screen, 48 h (100 = growth as untreated, 0 = no growth, -100 = all killed)
One assay deals with HCT-15 colon. To be noted: 10 µM unless noted.
The test system of another assay is HT29 colon. The note with it: 10 µM unless noted.
The test system of a further assay is SNB-75 CNS. To be noted: 10 µM unless noted.
In the next assay the test system is SNB-19 CNS. To be noted: 10 µM unless noted.
Another assay deals with U251 CNS. The note with it: 10 µM unless noted.
A further assay relates to PC-3 prostate. The note with it: 10 µM unless noted.
The subject of a further assay is UACC-62 melanoma. To be noted: 10 µM unless noted.
Another assay deals with LOX IMVI melanoma. To be noted: 10 µM unless noted.
Another assay has as its system SK-MEL-28 melanoma. To be noted: 10 µM unless noted.
For a further assay, the system named is EKVX NSCLC. To be noted: 10 µM.
In a further assay the test system is SN12C renal. The note with it: 10 µM unless noted.
Another assay has as its system UO-31 renal. To be noted: 10 µM unless noted.
The next assay has as its system TK-10 renal. The note with it: 10 µM unless noted.
In the next assay the test system is ACHN renal. The note with it: 10 µM unless noted.
In another assay the test system is CAKI-1 renal. To be noted: 10 µM unless noted.
The subject of another assay is A498 renal. The note with it: 10 µM unless noted.
The subject of a further assay is CCRF-CEM leukemia. The note with it: 10 µM.
A further assay concerns MOLT-4 leukemia. To be noted: 10 µM unless noted.
The test system of another assay is SK-MEL-2 melanoma. The note with it: 10 µM unless noted.
Another assay has as its system SK-MEL-5 melanoma. The note with it: 10 µM unless noted.

With `COc1ccc(C(=O)NCCNc2nccc(-c3c(-c4ccc(F)cc4)nc4sccn34)n2)cc1`, the growth was 36.6% in the assay on HCT-15 colon; 14.6% with HT29 colon; 50.9% in the assay with SNB-75 CNS; 61.9% in the assay with SNB-19 CNS; 55.4% in the assay with U251 CNS; 49.5% with PC-3 prostate. The growth was 47.4% with UACC-62 melanoma; 43.3% with LOX IMVI melanoma; 76.7% in the assay with SK-MEL-28 melanoma; 66.8% in the assay on EKVX NSCLC; 70% with SN12C renal; 34.3% with UO-31 renal. Besides, the growth with TK-10 renal is 29.1%; in the assay on ACHN renal, 29.2%; in the assay with CAKI-1 renal, 43.6%; with A498 renal, 56.1%; in the assay on CCRF-CEM leukemia, 48.1%; with MOLT-4 leukemia it was 59.8%.
Take `O=C(NCCCl)Nc1nccnc1OCc1ccc(F)cc1`: the growth in the assay with HCT-15 colon was 104%; in the assay on HT29 colon it was 102%; in the assay with SNB-75 CNS, 90.3%; with SNB-19 CNS, 94.9%; in the assay with U251 CNS, 101%; with PC-3 prostate it was 96.5%. Further, the growth is 93.7% in the assay with UACC-62 melanoma; 98.3% with LOX IMVI melanoma; 109% with SK-MEL-28 melanoma; 100% with SK-MEL-2 melanoma; 97.5% with EKVX NSCLC; 94.1% in the assay on SN12C renal. Moreover, the growth was 86.8% in the assay on UO-31 renal; 138% with TK-10 renal; 105% in the assay with ACHN renal; 89.6% in the assay on CAKI-1 renal; 105% in the assay with A498 renal; 96% with CCRF-CEM leukemia. In addition, the growth in the assay on MOLT-4 leukemia was 91.9%.
Regarding `COc1cc(-c2nn(-c3ccc(NC(=O)c4ccc(Cl)c(C(F)(F)F)c4)cc3)cc2-c2ccncc2)ccc1Cl`, the growth with HCT-15 colon is -44.1% (active); in the assay on HT29 colon, -75.5% (active); in the assay on SNB-75 CNS, -7.6% (active); in the assay with SNB-19 CNS, 32.9%; with U251 CNS, 22.2%; in the assay with PC-3 prostate, 2.37% (active). Further, the growth with UACC-62 melanoma was -0.867% (active); with LOX IMVI melanoma, 21.6%; in the assay with SK-MEL-28 melanoma, 35.7%; in the assay on EKVX NSCLC, 24.3%; in the assay on SN12C renal, 52.7%; with UO-31 renal, 16.3%. In addition, the growth in the assay on TK-10 renal was 6.27% (active); in the assay on ACHN renal, 18.2%; in the assay with CAKI-1 renal, -16.7% (active); in the assay with A498 renal it was 31.9%; with CCRF-CEM leukemia it was 6.52% (active); with MOLT-4 leukemia it was 3.94% (active).
As to `Cc1nc(N)sc1C(=O)NCCO`, the growth with HCT-15 colon is 108%; in the assay on HT29 colon it was 112%; in the assay on SNB-75 CNS, 105%; in the assay on SNB-19 CNS, 101%; in the assay on U251 CNS it was 106%; with SK-MEL-5 melanoma, 103%. The growth in the assay with UACC-62 melanoma was 93.8%; in the assay with LOX IMVI melanoma, 104%; in the assay on SK-MEL-28 melanoma it was 113%; in the assay with SK-MEL-2 melanoma it was 12.8%; with EKVX NSCLC it was 113%; with SN12C renal, 101%. Further, the growth in the assay with UO-31 renal is 80.2%; in the assay on TK-10 renal it was 112%; in the assay with ACHN renal, 103%; with CAKI-1 renal, 129%; with A498 renal it was 119%; in the assay with CCRF-CEM leukemia, 60.6%. Further, the growth with MOLT-4 leukemia was 155%.
For `COc1ccc2c(c1)/C(=C1/S/C(=N/c3nnc(C)s3)NC1=O)C(=O)N2Cc1ccc(Br)cc1`, the growth with HCT-15 colon is 27.5%; in the assay on HT29 colon it was 35.4%; in the assay with SNB-75 CNS, 45.7%; in the assay on SNB-19 CNS, 24.7%; in the assay with U251 CNS, 14.3%; with PC-3 prostate, 21.9%. The growth with UACC-62 melanoma was 32.9%; in the assay on LOX IMVI melanoma, 32.1%; in the assay with SK-MEL-28 melanoma, 32.6%; in the assay on SK-MEL-2 melanoma, 25.6%; in the assay with EKVX NSCLC it was 31.8%; in the assay on SN12C renal it was 43.4%. Besides, the growth with UO-31 renal is 42.6%; in the assay on TK-10 renal it was 35%; in the assay with ACHN renal, 36.2%; in the assay on A498 renal, 4.62% (active); in the assay with CCRF-CEM leukemia, 21.2%; in the assay with MOLT-4 leukemia, 20.7%.
On to `Oc1ccc(N=Nc2ccc(N=Nc3ccccc3)cc2)cc1`, for which the growth is 40.7% in the assay with HCT-15 colon; 53.4% in the assay with HT29 colon; 87.1% with SNB-75 CNS; 58.4% in the assay on SNB-19 CNS; 51.6% in the assay with U251 CNS; 43.1% with PC-3 prostate. Further, the growth in the assay on UACC-62 melanoma is 1.15% (active); in the assay with LOX IMVI melanoma, 6.08% (active); with SK-MEL-28 melanoma, 54.4%; in the assay on SK-MEL-2 melanoma, 47.3%; in the assay on EKVX NSCLC, 39.8%; in the assay on SN12C renal, 57.1%. The growth with UO-31 renal is 15.8%; in the assay on TK-10 renal, 48.5%; with ACHN renal, 30.8%; with CCRF-CEM leukemia it was 6.69% (active); with MOLT-4 leukemia, 4.57% (active).
As to `COc1ccc(/C=C(/C(=O)N2CCN(c3ccc(C)cc3)CC2)c2cc(OC)c(OC)c(OC)c2)cc1N`, the growth was 11.8% with HCT-15 colon; 3.34% (active) in the assay with HT29 colon; 9.7% (active) with SNB-75 CNS; 33.6% in the assay on SNB-19 CNS; 22% in the assay on U251 CNS; 9.56% (active) in the assay with PC-3 prostate. The growth with UACC-62 melanoma was 40%; in the assay with LOX IMVI melanoma, 22.2%; in the assay with SK-MEL-28 melanoma, 54.3%; in the assay on SK-MEL-2 melanoma, 23.7%; in the assay with EKVX NSCLC, 45.5%; in the assay with SN12C renal it was 28.8%. Also, the growth was 51.2% in the assay with UO-31 renal; 76.7% in the assay on TK-10 renal; 30.5% with ACHN renal; -11.1% (active) in the assay on A498 renal; 13.4% with CCRF-CEM leukemia; 17.5% with MOLT-4 leukemia.
As to `COc1cc(-c2nn(-c3ccc(NC(=O)Nc4ccc(Cl)c(C(F)(F)F)c4)cc3)cc2-c2ccncc2)ccc1Cl`, the growth was 9.82% (active) in the assay with HCT-15 colon; -24.4% (active) in the assay on HT29 colon; -0.838% (active) with SNB-75 CNS; 30.5% in the assay with SNB-19 CNS; -3.64% (active) in the assay with U251 CNS; -58.2% (active) in the assay with SK-MEL-5 melanoma. Moreover, the growth is 6.01% (active) in the assay on UACC-62 melanoma; 11.7% in the assay with LOX IMVI melanoma; 18.2% in the assay on SK-MEL-28 melanoma; 3.21% (active) in the assay with EKVX NSCLC; 26.2% with SN12C renal; 24.5% in the assay on UO-31 renal. The growth was -3.21% (active) in the assay on TK-10 renal; 5.32% (active) in the assay with ACHN renal; -5.53% (active) in the assay with CAKI-1 renal; 6.77% (active) in the assay with A498 renal; 1.77% (active) in the assay with MOLT-4 leukemia.
As for `CC(C)OC(=O)c1ccc2n1CCCc1cnc(Nc3ccccc3)nc1-2`, the growth in the assay with HCT-15 colon was 43.7%; with HT29 colon, 72.5%; in the assay with SNB-75 CNS it was 98.6%; in the assay on SNB-19 CNS it was 89%; in the assay on PC-3 prostate it was 75.7%; with SK-MEL-5 melanoma, 61.1%. For the same compound, the growth was 64.7% in the assay on UACC-62 melanoma; 78.7% in the assay on LOX IMVI melanoma; 92.9% in the assay on SK-MEL-28 melanoma; 66.3% in the assay with SK-MEL-2 melanoma; 57.6% in the assay on EKVX NSCLC; 81.7% in the assay with SN12C renal. Moreover, the growth with UO-31 renal is 64.2%; in the assay on TK-10 renal, 85.3%; in the assay with ACHN renal it was 74.8%; with CAKI-1 renal, 65.6%; in the assay on A498 renal, 63.5%; in the assay on MOLT-4 leukemia it was 73.8%.
For `O=C1C(Cl)=C(SC2=NCCN2)C(=O)c2ccccc21`, the growth is 83.3% in the assay with HCT-15 colon; 102% with HT29 colon; 153% in the assay with SNB-75 CNS; 92.3% with SNB-19 CNS; 64.5% with PC-3 prostate; -29.6% (active) with SK-MEL-5 melanoma. The growth is 74.3% in the assay on UACC-62 melanoma; 18% in the assay with LOX IMVI melanoma; 78.9% in the assay with SK-MEL-28 melanoma; 66.7% in the assay with SK-MEL-2 melanoma; 94.4% in the assay on EKVX NSCLC; 74% in the assay with SN12C renal. Further, the growth is 48.3% in the assay with UO-31 renal; 173% with TK-10 renal; 83.5% in the assay on ACHN renal; 93.9% in the assay with CAKI-1 renal; 119% in the assay on A498 renal; 61.7% in the assay on CCRF-CEM leukemia. Moreover, the growth in the assay with MOLT-4 leukemia was 68.9%.
